Most compounds without a hit are left out; they make up all but 2.4% or so of the library.
WRN inhibitor = inhibitors of human WRN helicase. Potency, µM (highest dose often 114 µM), for the others: at the top dose activity change, negative = inhibition, usual class: inhibitors. Q14191. hit rate 0.46% among 360,000. WRN helicase unwinding, fluorescent forked duplex, kinetic; further: on the % scale 0 is the no-effect control and ±100 the full control effect; nearly all actives have a fitted effect of over 55% in size
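Kinetic red-fluorescence monitoring (525/598 nm) tracks WRN helicase activity after 100 nM fluorophore-quencher forked duplex and 2 mM ATP are added to 20 nM enzyme pretreated 15 min at room temperature with compound.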
POLI inh = blocks human DNA polymerase iota activity | Q9UNA4 | Potency, µM (top dose mostly 115 µM), for the others: top-dose activity, negative = inhibition, hits mostly inhibitors | Pol iota fluorescent replication assay, 10 min | hit rate 1% among 390,000
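Fluorescent replication assay read twice, at 0 min and 10 min after adding 50 nM (final) substrate. Enzyme (10 nM) and compounds were first incubated 15 min at room temperature; enzyme-free buffer wells were negative controls.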
Pol kappa inh = DNA polymerase kappa (human) inhibition. purified Pol kappa, fluorescent DNA synthesis assay, 10 min. Potency, µM (highest dose often 107 µM), without a hit: at the top dose activity, negative = inhibition, usual class: inhibitors. hit rate 0.53% among 400,000; further: on the % scale 0 is the no-effect control and ±100 the full control effect
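Activity was followed as the change in fluorescence between reads at 0 and 10 min after starting the reaction with 50 nM substrate. Beforehand, 10 nM polymerase had been preincubated with compound for 15 min at room temperature.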
FEN1 inh = blocks human flap endonuclease 1; P39748; Recombinant FEN1 flap cleavage, fluorescence, 15 min; Potency, µM (doses to about 114 µM), for the others: at the highest dose activity change, negative = inhibition, actives largely listed as inhibitors; hit rate 0.35% among 390,000; further: on the % scale 0 is the no-effect control and ±100 the full control effect; nearly all actives have a fitted effect of over 65% in size
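Nuclease activity of 10 nM FEN1 was measured after 15 min of room-temperature exposure to titrated compounds, by adding 50 nM flap substrate and reading plates at 0 and 15 min.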
Pol beta inh = blocks human DNA polymerase beta activity | Pol beta primer extension/strand displacement, fluorescence kinetic | Potency, µM (top dose mostly 114 µM), for the others: at the top dose activity change, negative = inhibition, hits mostly inhibitors | hit rate 1.3% among 340,000; further: on the % scale 0 is the no-effect control and ±100 the full control effect
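Pol beta (10 nM) was preincubated with compound for 15 min at room temperature. The reaction was then started with 50 nM substrate and read immediately and after a further 10 min at room temperature.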
POLH inh = DNA polymerase eta (human) inhibition. hit rate 1.2% among 390,000. Q9Y253. Potency, µM (titrated, usually from 114 µM), for the others: at the highest dose activity change, negative = inhibition, usual class: inhibitors. recombinant Pol eta, fluorescent DNA replication assay. AID 588591; further: on the % scale 0 is the no-effect control and ±100 the full control effect
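Fluorescent replication assay: 50 nM final substrate added after a 15 min room-temperature compound preincubation with 10 nM enzyme. Signal taken at 0 min and again at 10 min.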
TbPGK inh = TbPGK inhibition, hit validation | shares compounds with Pol kappa inh | TbPGK coupled GAPDH assay, Kinase-Glo luminescence | AID 686980 | hit rate 79% among 500 | Potency, µM (titrated, usually from 57.5 µM), without a hit: at the top dose activity change, negative = inhibition, actives largely listed as inhibitors; further: on the % scale 0 is the no-effect control and ±100 the full control effect; nearly all actives have a fitted effect of over 65% in size
Pol iota confirm = Inhibitors of human DNA polymerase iota, confirmation. shares compounds with Pol kappa inh. Pol iota primer extension, TAMRA/BHQ fluorescence. Potency, µM, actives largely listed as inhibitors. hit rate 77% among 1,500. AID 720496
* = called active by the depositor; u = inconclusive; x = no result given; [ ] = remark or other dose. The call rests on the fitted dose curve; in most records, active means well fitted curve in the direction sought with a large enough effect; inconclusive means small, poorly fitted or top-dose-only effect, or another doubt; inactive means no such curve, though single readings can be large; an effect the other way counts as inactive or inconclusive. Potency means the concentration at half of the fitted maximal effect.

SMILES | WRN inhibitor | POLI inh | Pol kappa inh | FEN1 inh | Pol beta inh | POLH inh | TbPGK inh | Pol iota confirm
Cc1ccc(CCNC(=O)c2sc3ncccc3c2-n2cccc2)cc1 | x | 22% | -7%[60.1 µM] | -19% | 9% | -19% | x | x
O=C(O)C1OC(Oc2c(-c3ccc(O)c(O)c3)oc3cc(O)cc(O)c3c2=O)C(O)C(O)C1O (configuration not stated) | u | 22µM* | 14µM* | 11µM* | 8.9µM* | 6.3µM* | 10µM* | x
Nc1ccc(N2CCCCC2)c2nonc12 | u | u | -6% | u | 9% | 35µM* | x | u
O=C(c1coc(=O)c(Br)c1)N1CCOCC1 | u | u | u | -11% | 6.3µM* | 10µM* | 29µM* | x
CCOc1ccc(/C=N/NC(=O)c2[nH]ncc2Br)c(O)c1 | -7% | 21% | -1% | -20% | 23% | -7% | 18µM* | x
O=C(COc1ccc(Cl)cc1Cl)Nc1ccccn1 | 4% | -13%[58.9 µM] | -6% | -2% | 2% | 1% | 18µM* | x
O=C(c1ccccc1)c1cc2ccc(O)cc2oc1=O | -1% | -5% | -5% | -14% | 22% | 8% | 15µM* | x
O=C(N/N=C\c1ccc(OC(=O)c2cccs2)cc1)c1ccc(Cl)cc1 | -10%[11.6 µM] | u | -7% | -35% | 3.2µM* | 3.2µM* | x | u
CCOC(=O)c1ccc(NC(=O)c2cnn(-c3ccc(C)cc3C)c2C2CCN(C(=O)OC(C)(C)C)CC2)cc1 | x | 14% | 2% | -1% | 4% | -20% | x | x
COc1ccc(NC(=O)CCCn2c(=O)c3cccn3c3cccnc32)cc1Cl | x | 57% | -4% | 0% | -1% | u | x | x
O=C(N/N=C/c1c[nH]c2ccc(Br)cc12)c1ccncc1 | u | 56µM* | -24% | -7% | u | u | x | 67*
CCN(CC)S(=O)(=O)c1ccc(C(=O)Nc2nc3c(Cl)cc(Cl)cc3s2)cc1 | x | 22% | -3%[60.1 µM] | -4% | 0% | -13% | x | x
O=C1c2ccccc2-c2nnc(-c3ccccc3)cc21 | -3% | u | 5% | -6% | 26% | -5% | 12µM* | x
CCN(CC)S(=O)(=O)c1cccc(C(=O)N/N=C/c2ccc(O)c(O)c2O)c1 | 25µM* | u | u | u | -2% | u | x | u
COc1cc2nc(Cl)nc(NC3CCN(C)CC3)c2cc1OC | x | 7% | 9% | u | x | x | x | x
Cc1cc(=O)oc2c(CN3CCCC3)c(O)c(Cl)cc12 | -12% | -19% | -24% | 3% | u | u | x | x
O=C(COc1ccc(/C=N/NC(=O)c2ccncc2)cc1)Nc1ccc([N+](=O)[O-])cc1 | 9%[57.1 µM] | -10% | -2% | -14% | 24% | -6% | x | x
Cc1cc(Cn2cnc3c(cnn3C(C)(C)C)c2=O)ccc1F | x | -5% | 1% | -12% | x | x | x | x
O=C(N/N=C/C=C/c1ccccc1)c1ccccn1 | -10% | 12% | -6% | 13% | 2% | -9% | x | x
O=C(CN1C(=O)/C(=C\c2ccco2)SC1=S)Nc1ccc(O)cc1C(=O)O | 50µM* | u | -6% | -6% | 0.4µM* | 8.9µM* | 26µM* | x
C/C(=N/NC(=O)c1cc(O)c(O)c(O)c1)c1ccc([N+](=O)[O-])cc1 | u | u | 13µM* | u | 1.8µM* | 14µM* | u | x
CCCCCC(=O)Nc1cc(S(=O)(=O)O)cc2cc(S(=O)(=O)O)cc(O)c12 | 6.3µM* | 1µM* | 1.4µM* | 10µM* | x | -99% | 0.23µM* | x
